Out of some 220,000 compounds screened, about 910 (0.41%) were called active. The full list was thinned out, with actives kept by preference. Results with a measured potency or affinity are listed apart. A number with no mark means an inactive call.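 The calls were made as follows: active = primary inhibition above the hit cutoff, then over 50% inhibition at one or more dose response concentrations (cut at about 23% in these data, passing the limit was not always enough); inconclusive = conflicting primary data, or primary hits not chosen for dose response; inactive = low primary inhibition, or under 50% at every dose.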 Where a SMILES comes first, the peptide text is derived from it.
biological target: Aminopeptidase N (Plasmodium falciparum (isolate 3D7)) (UniProt O96935); test: malaria alanyl aminopeptidase activity blockers – biochemical, fluorogenic H-Leu-NHMec substrate, 1536-well (AID 1445); conditions: recombinant M1AAP, H-Leu-NHMec fluorogenic kinetic assay; at 30 µM, hits give high values unless noted;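 also: plate controls were DMSO full reaction for no effect and no enzyme background for full effect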
Sequence (O96935 whole entry, looked up): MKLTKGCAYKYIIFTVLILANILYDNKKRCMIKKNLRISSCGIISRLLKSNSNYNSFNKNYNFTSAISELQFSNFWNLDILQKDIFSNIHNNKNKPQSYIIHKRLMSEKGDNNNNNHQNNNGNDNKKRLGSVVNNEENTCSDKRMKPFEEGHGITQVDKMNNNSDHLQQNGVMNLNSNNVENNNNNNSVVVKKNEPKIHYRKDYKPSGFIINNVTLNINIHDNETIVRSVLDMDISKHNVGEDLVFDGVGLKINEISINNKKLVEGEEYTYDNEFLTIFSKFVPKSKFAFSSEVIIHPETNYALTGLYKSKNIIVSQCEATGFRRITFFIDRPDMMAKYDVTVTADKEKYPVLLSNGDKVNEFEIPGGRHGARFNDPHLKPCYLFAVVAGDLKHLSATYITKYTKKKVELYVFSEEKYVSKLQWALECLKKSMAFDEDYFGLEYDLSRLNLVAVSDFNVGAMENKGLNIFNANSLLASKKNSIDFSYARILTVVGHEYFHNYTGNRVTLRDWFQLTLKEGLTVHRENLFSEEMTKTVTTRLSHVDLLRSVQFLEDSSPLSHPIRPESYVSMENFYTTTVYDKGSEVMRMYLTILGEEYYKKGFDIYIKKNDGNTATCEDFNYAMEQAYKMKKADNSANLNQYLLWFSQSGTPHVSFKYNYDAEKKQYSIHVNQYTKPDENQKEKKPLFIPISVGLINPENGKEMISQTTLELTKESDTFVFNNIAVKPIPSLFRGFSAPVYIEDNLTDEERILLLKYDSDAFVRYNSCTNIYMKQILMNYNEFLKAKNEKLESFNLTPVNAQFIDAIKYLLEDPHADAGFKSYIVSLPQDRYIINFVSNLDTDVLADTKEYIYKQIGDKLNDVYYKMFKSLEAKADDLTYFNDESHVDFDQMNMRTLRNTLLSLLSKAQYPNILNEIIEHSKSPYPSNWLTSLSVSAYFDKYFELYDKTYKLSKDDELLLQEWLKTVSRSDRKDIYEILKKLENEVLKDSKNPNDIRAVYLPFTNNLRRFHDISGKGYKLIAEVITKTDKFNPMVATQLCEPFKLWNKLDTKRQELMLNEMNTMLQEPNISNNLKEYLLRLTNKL

SMILES | inhibition
COCc1cc(C)n(CC(=O)OC)c(=O)c1C#N | 6.13%
Cc1cccc(NC(=O)N2CCCC2C(=O)Nc2ccccc2)c1 (stereo not drawn) | 13.2%
COc1ccc(C(c2c(C)n(C)n(-c3ccccc3)c2=O)c2c(C)n(C)n(-c3ccccc3)c2=O)cc1O | 2.02%
C/C(=N\NC(=O)c1ccc(-c2ccccc2)cc1)C1C(=O)c2ccccc2C1=O | -1.49%
Cc1cc(Oc2cc(N)cc([N+](=O)[O-])c2)ccc1Cl | 4.69%
Cc1ccc(C(=O)Nc2c(-c3cccs3)c(=O)c3ccccc3n2C)cc1 | 5.78%
COc1ccc2[nH]c(=O)c(NC(N)=S)nc2c1 | 16.1%
COc1ccccc1NS(=O)(=O)c1ccc(N/N=C/c2ccccc2OCC(=O)O)c([N+](=O)[O-])c1 | 13.1%
CC1CCCCN1S(=O)(=O)c1cnc(Cl)c(Br)c1 (stereo not drawn) | -7.81%
CC(=O)Nc1ccc(NC(=O)C2CCCN2C(=O)Nc2ccc(F)c([N+](=O)[O-])c2)cc1 (stereo not drawn) | 2.21%
O=C(CN1CCOCC1)NNc1nc(-c2ccccc2)c2cc(Br)ccc2n1 | 20.7%
Cc1cccc(C(=O)NNC(=O)c2ccc(Cl)cc2)c1O | 27.7% (active)
COc1ccc(OC)c(C2=NOC(C(=O)NCc3ccccn3)C2)c1 (stereo not drawn) | -2.41%
COc1ccc(C2OC(=O)CC2C(=O)NCc2ccc(Cl)cc2)cc1OC (stereo not drawn) | -0.93%
COc1ccc2cc3cc(C(=O)NCC4COc5ccccc5O4)oc3nc2c1 (stereo not drawn) | 3.66%
CC(=O)Nc1ccc(NS(=O)(=O)c2cc([N+](=O)[O-])ccc2C)cc1 | 2.22%
CCOC(=O)N=Nc1c(O)n(CC)c2ccccc12 | 3.07%
O=C(Nc1ccccc1N1CCCC1)c1cccc(Cl)c1Cl | 5.02%
CCOC(=O)c1ccc(N2C(=O)C(O)=C(C(C)=O)C2c2ccc(O)c(OC)c2)cc1 (stereo not drawn) | 11%
O=S(=O)(Nc1ncccn1)c1ccc(NS(=O)(=O)c2cc(Cl)ccc2Cl)cc1 | 30.4%
Oc1[nH]c2ccccc2c1/C=N/N1CCCCC1 | -0.99%
COc1cccc(CNc2cnc3ccccc3c2)c1O | 2.44%
C=CCNc1cc(C(F)(F)F)nc(-c2ccccn2)n1 | -2.8%
CCOC(=O)N1CCC(NC(=O)C2=CCN(S(=O)(=O)c3ccc(F)cc3)CC2)CC1 | -3%

SMILES | inhibition
Cc1[nH]c2ccccc2c1CCNC(=O)CCC(=O)c1ccccc1 | 0.77%
O=C(NCc1ccc2c(c1)OCO2)C1CCCN(S(=O)(=O)c2cccs2)C1 (stereo not drawn) | 24.9% (active)
CC(=O)Nc1ccc(S(=O)(=O)N2CCC(NC(=O)C(Cc3cccn3C)NC(C)=O)CC2)cc1 (stereo not drawn) | -2.05%
NS(=O)(=O)c1ccc(CCNC(=O)CSc2ccc(Cl)cc2)cc1 | 9.38%
O=C(NCCn1ccc2ccccc21)c1ccc(S(=O)(=O)N2CCOCC2)cc1 | 8.48%
COc1ccc(/C=N/NC(=O)c2sc(C)nc2C)cc1 | 9.79%
CC(=O)NN1C(=O)/C(=C\c2ccccc2)SC1=S | 12.8%
NS(=O)(=O)c1ccc(NC(=S)NC(=O)/C=C/c2ccco2)cc1 | 22.5%
Cn1c(Sc2ccccc2Cl)c(C=O)c2ccccc21 | 3.59%
Cc1nc(SCC(=O)Nc2ccccc2)c2oc3ccccc3c2n1 | -7.15%
CC(C)[C@H](NC(=O)[C@H](CC(=O)O)NC(=O)[C@H](CCCCN)NC(=O)[C@@H](N)CCCN=C(N)N)C(=O)N[C@@H](Cc1ccc(O)cc1)C(=O)O (H-RKDVY-OH) | -1.63%
CC(=O)N1C(=O)/C(=C2\SC(=S)N(c3c(C)n(C)n(-c4ccccc4)c3=O)C2=O)c2ccccc21 | 9.72%
CCOc1ccc(N2CC(=O)N/C2=N\c2nc(C)cc(C)n2)cc1 | 0.69%
Cc1ccc(NC(=O)Nc2cccs2)cc1 | 9.98%
NC(=O)CC(NC(=O)Cc1ccc(Br)cc1)c1ccc(N2CCN(c3ccccc3)CC2)c([N+](=O)[O-])c1 (stereo not drawn) | 7.14%
O=C(Cc1cccs1)Nc1nnc(-c2ccccc2)s1 | 8.23%
CCOC(=O)c1cc(-c2cccc([N+](=O)[O-])c2)on1 | 7.98%
O=C(O)c1cccc(S(=O)(=O)Nc2ccc3oc(=O)sc3c2)c1 | 89.5%
CCCS(=O)(=O)NCc1ccc2c(c1)cc(C)n2C | 7.58%
O=C(O)c1cccc(-n2cccc2/C=C2\SC(=O)N(Cc3ccccc3F)C2=O)c1 | 15.3%
Cc1oc2cc(O)cc(O)c2c(=O)c1-c1ccc2c(c1)OCCCO2 | -10.6%
CC(=O)N1CCN(C(=O)COc2ccc(Br)cc2)CC1 | 1.6%
O=C(CSc1ccc2nnc(-c3ccncc3)n2n1)Nc1ccc2c(c1)OCO2 | 5.11%
Cc1cc(NC(=O)Cn2c(=O)n(Cc3ccccc3)c(=O)c3ccccc32)no1 | 23.7% (active)

SMILES | inhibition
O=C(NCc1ccco1)c1ccc(Cl)c(S(=O)(=O)N2CCOCC2)c1 | 0.38%
C[C@@H]1Cc2c(O)c(O)cc(O)c2C(=O)O1 | -2.7%
O=C(N/N=C\c1ccc[nH]1)C1COc2ccccc2O1 (stereo not drawn) | 9.36%
Nc1cc2c(cc1[N+](=O)[O-])OCO2 | 7.4%
O=C(Nn1cc(C(=O)Nc2ccc(F)cc2F)c2ccccc2c1=O)c1cnccn1 | 5.45%
Cc1ccc(C(C(=O)NCc2ccco2)N(Cc2ccco2)C(=O)CNC(=O)c2ccco2)cc1 (stereo not drawn) | 19.3%
Cc1cc2c(c(SCC(N)=O)n1)C(=O)OC2 | 0.63%
CCCc1cc(=O)oc2c(C)c3occ(C)c3cc12 | -0.02%
COc1cc(/C=C(/C#N)c2ccc(F)cc2)ccc1OCc1ccc(C(=O)O)o1 | 27.4% (active)
Cc1cccc(C)c1NC(=O)CCCSc1nc2ccccc2s1 | -3.68%
CC1CC(NC(=O)C2(C)CC2(Cl)Cl)CC(C)(C)C1 (stereo not drawn) | 1.77%
O=S(=O)(c1ccc2ccccc2c1)N1CCN(C(=S)Nc2ccc(F)cc2)CC1 | 3.26%
O=C(Nc1cccc(NC(=O)c2cccs2)c1)c1ccco1 | 14.8%
C=CCOc1c2ccc(C(=O)NCc3ccc(OC)cc3)cc2nn1C | 15.3%
O=C(NCc1ccccc1)c1nc2ccccc2s1 | 1.19%
COCCCNC(=O)c1cccc(OC)c1OC | 3.12%
CCOc1ccc(NC(=O)CN(C)C(=O)C2CCCC2)cc1OCC | 8.15%
Cc1ccc(Cn2ccc(NC(=O)c3noc4c3CCc3ccccc3-4)n2)cc1 | 8.24%
O=[N+]([O-])c1cccc(S(=O)(=O)NCCc2cn3ccccc3n2)c1 | -0.31%
O=C(NCc1ccco1)C1CCCN(S(=O)(=O)c2cccc3cccnc23)C1 (stereo not drawn) | 9.65%
CCCCC(CC)CNC(=O)c1cccs1 (stereo not drawn) | -3.27%
COC(=O)c1ccc(COc2ccccc2/C=N/NS(=O)(=O)c2ccccc2)cc1 | 3.52%
CCC(=O)NC(=S)Nc1ccc(N2CCOCC2)cc1 | 4.46%
Cc1c(Cl)cccc1N1C(=O)CC(NNC(=O)c2cccnc2)C1=O (stereo not drawn) | 8.09%

SMILES | inhibition
CCOc1ccccc1-n1c(SCC(=O)N(C(C)C)C(C)C)nnc1-c1cccnc1 | 5.81%
COc1ccc(C(=O)/C(=C/c2cccs2)c2nc3ccccc3o2)cc1 | 15.5%
CCCCOc1ccc(CC(=O)NCC(=O)O)cc1 | 3.76%
NS(=O)(=O)c1ccc(CCNC(=O)C2CCN(S(=O)(=O)c3ccc(Br)s3)CC2)cc1 | 2.64%
O=C(Nc1ccccn1)c1cccs1 | 3.97%
CCc1ccc2nc(N3C(=O)C(O)=C(C(=O)c4ccco4)C3c3cccs3)sc2c1 (stereo not drawn) | 14.9%
Cc1nn(C(=O)N2CCCCC2)c(C)c1CN1C(=O)c2ccccc2C1=O | -0.2%
Cc1ccccc1NS(=O)(=O)c1cc(C(=O)N2CCCC2)ccc1C | 4.97%
CCNc1c([N+](=O)[O-])c(=O)oc2ccccc12 | 7.91%
Cc1cccc(-c2cc(N)n(-c3ccccc3)n2)c1 | 15.4%
CCN1C(=S)SC(=O)C1=C1C=C(C)N(Cc2ccco2)C(C)=C1 | 12.6%
CCn1c2ccccc2c2nnc(SCC(=O)Nc3c(C)n(C)n(-c4ccccc4)c3=O)nc21 | 0.94%
Cc1ccc(C(=O)NCc2ccc(Cl)c(Cl)c2)o1 | 7.75%
COc1ccc(C2CC(c3c(-c4ccccc4)c4cc(Cl)ccc4[nH]c3=O)=NN2S(C)(=O)=O)cc1 (stereo not drawn) | 2.82%
CC(C)NCc1c(O)c(Br)cc2oc3c(c12)CCCC3 | 9.95%
CC1(C)CC(=O)c2c(oc3ccc(NS(=O)(=O)c4cccc5cccnc45)cc23)C1 | 3.99%
CC(=O)c1ccc(Sc2ccccc2N)c([N+](=O)[O-])c1 | 0.73%
O=C(Nc1ccc(C(=O)NN2C(=O)c3ccccc3C2=O)cc1)c1ccccc1 | 8.25%
NC(=O)CSc1nnc(Cc2cccs2)n1C1CCCCC1 | 0.23%
COc1ccc(NC(=S)NNc2ccc([N+](=O)[O-])cc2S(=O)(=O)Nc2ccc(C)cc2C)cc1 | 5.53%
CCSc1nnc(NC(=O)CSc2c(Cl)cccc2Cl)s1 | 4.43%

— PubChem BioAssay AID1445 (SRMLSC, 2008)
